Test results taken from PubChem BioAssay (NCI).
The panel holds about 83,000 compounds, 20% with a hit somewhere; the sample as a whole holds those more often.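 Single-concentration screen, 48 h exposure, 96-well plates. Endpoint: percent growth. Below 10 = active.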 Unmarked numbers belong to inactive results. Calls of active or inactive are those of the source.

These compounds were tested on HCT-116 colon (assay: NCI-60 one-dose screen, 48 h (100 = growth as untreated, 0 = no growth, -100 = all killed)). Conditions: 10 µM.

| SMILES | growth |
| --- | --- |
| CC(=O)NNc1ccc2nnc(-c3ccc(Br)cc3)n2n1 | 101% |
| O=C(Nc1ccc(I)cc1F)c1cc(-c2ccc(F)cc2F)ccc1O | 17.2% |
| CS(=O)(=O)Nc1ccc(-c2ccc3c(c2)ncn3-c2ccc(NC(=O)Nc3ccc(Br)cc3)cc2)cc1 | 2.46% (active) |
| Cc1ccc(NCC(=O)Nn2c(COc3ccccc3)nc3ccccc3c2=O)cc1 | 85.1% |
| C=CC(=O)Nc1ccc(C(=O)/C=C/c2ccc(N(C)CCF)cc2)c(O)c1 | -66.2% (active) |
| Cc1ccc(C(C)C)cc1NC(=O)c1ccccc1O | 34.6% |
| Nc1nc(Nc2ccccc2)nn1Cc1c(Cl)cccc1Cl | 22.4% |
| COc1ccc(-c2cc(-c3cc(C(=O)c4ccccc4)n4ccc(C)cc34)nc(N)c2C#N)cc1 | 58.1% |
| CC(=O)Oc1ccccc1C(=O)Oc1ccc(C(=O)/C=C/c2ccncc2)cc1 | -28.5% (active) |
| CC1(C)CC[C@]23CC[C@]4(C)[C@H](CC[C@@H]5[C@@]6(C)CC[C@H](N)C(C)(C)[C@@H]6CC[C@]54C)[C@H]2[C@H]1OC3=O | -98.9% (active) |
| COc1ccc(/C=C/C(=O)c2ccc(S(=O)(=O)NCCNc3nc(Nc4ccc(F)cc4)nc(N(C)C)n3)cc2)cc1 | -67% (active) |
| O=C(c1ccc(Cl)cc1)C1[C@H](c2ccccc2Br)[C@@H](c2ccccc2)NC12C(=O)Nc1ccc(Br)cc12 (some centres undefined) | 3.99% (active) |
| COc1cnc2c(c1)C(=O)c1c-2n(CCCNC(C)C)c(=O)c2cc(OC)c(OC)cc12 | 25.5% |
| CC(=O)Nc1ccc(-n2cnc3cc(-c4ccc(NS(C)(=O)=O)cc4)ccc32)cc1 | 33.9% |
| CC[C@@]1(O)C(=O)OCc2c1cc1n(c2=O)Cc2c-1nc1cc(F)c(C)c3c1c2[C@@H](N)CC3 | 0.118% (active) |
| COc1ccc2c(c1)N=C(C(=O)O)/C2=C/c1sc(Nc2ccc(O)cc2)nc1O | 64.7% |
| COc1ccc(NC(=O)CSc2nnc(-c3ccc4nc(-c5ccc(Cl)cc5)[nH]c4c3)o2)cc1 | 23.2% |
| CC(=O)Nc1ccc(-c2cn(-c3cccc(C(=O)Nc4cc(CN5CCOCC5)cc(C(F)(F)F)c4)c3)nn2)cn1 | -56.1% (active) |
| COc1ccc(-c2nc(Nc3ccccc3S(N)(=O)=O)c3ccccc3n2)cc1 | -42.9% (active) |

| SMILES | growth |
| --- | --- |
| Cc1ccc(CSc2nc(-c3ccc(F)cc3)c(C#N)c(=O)[nH]2)cc1 | 98.5% |
| COc1cccc(COc2ccc(/C=C3\Oc4cc(O)ccc4C3=O)cc2)c1 | 1.73% (active) |
| CC(=O)Nc1ccc(-n2cnc3cc(-c4ccc(O)cc4)ccc32)cc1F | 13.9% |
| CC1CC(c2ccc(N(C)C)cc2)=NN1c1nc(O)c(C2=c3cc(Br)ccc3=NC2=O)s1 (centres undefined) | 66.8% |
| CN1CCc2c(sc3ncnc(N/N=C/c4ccc5ccccc5c4)c23)C1 | -13.2% (active) |
| O=C(Nc1ccc(Cl)c(C(F)(F)F)c1)c1cncc(C#Cc2cnc3ccc(N4CCOCC4)nn23)c1 | -26.7% (active) |
| O=C(N=Nc1c(O)[nH]c2ccc(Br)cc12)c1ccc2nc(-c3ccccc3)[nH]c2c1 | -28.3% (active) |
| COc1cc(/C=C/C(=O)c2ccc(F)cc2)ccc1Oc1nc(Nc2ccc(F)cc2)nc(N(C)C)n1 | 30.2% |
| O=C1Nc2ccc(Cl)cc2/C1=C/c1cccc(OCc2ccccn2)c1 | -98.3% (active) |
| Cc1cc(C(F)(F)F)ccc1C(=O)Nc1sc2c(c1C#N)CCC(=O)C2 | 5.39% (active) |
| COc1ccc(C(=O)NC(=S)N2CCN(c3ncnc4c3cnn4-c3ccccc3)CC2)cc1 | 66.6% |
| Cn1cc(/C=N/Nc2ccnc3cc(Cl)ccc23)c2ccccc21 | -46.5% (active) |
| COc1ccc(N(C)c2cc(C#N)nc3ccccc23)cc1N | 6.17% (active) |
| Cc1cc2nc3c4ccccc4n(CCO)c3nc2cc1C | 34.4% |
| CCCn1c(=O)c2[nH]c(-c3ccc(OCc4nc5ccc(F)cc5[nH]4)cc3)nc2n(CCC)c1=O | 3.12% (active) |
| Cc1cc(=O)oc2cc(OCCCCOc3ccc(/C=C/C(=O)Nc4cccc(Cl)c4)cc3)ccc12 | 79.7% |
| CCOC(=O)c1sc(N/N=C(\C)c2ccc3c(c2)Nc2ccccc2S3)nc1C | 23.4% |
| Cc1nn(-c2ccccc2)c2ncn(CC(=O)N/N=C/c3c[nH]c4ccccc34)c(=O)c12 | 82.5% |

Each compound was assayed on HCC-2998 colon in the same assay as above. Conditions: 10 µM.

| SMILES | growth |
| --- | --- |
| CC(=O)NNc1ccc2nnc(-c3ccc(Br)cc3)n2n1 | 109% |
| O=C(Nc1ccc(I)cc1F)c1cc(-c2ccc(F)cc2F)ccc1O | 5.11% (active) |
| CS(=O)(=O)Nc1ccc(-c2ccc3c(c2)ncn3-c2ccc(NC(=O)Nc3ccc(Br)cc3)cc2)cc1 | 18% |
| Cc1ccc(NCC(=O)Nn2c(COc3ccccc3)nc3ccccc3c2=O)cc1 | 95.7% |
| C=CC(=O)Nc1ccc(C(=O)/C=C/c2ccc(N(C)CCF)cc2)c(O)c1 | -78.4% (active) |
| Cc1ccc(C(C)C)cc1NC(=O)c1ccccc1O | 47.5% |
| Nc1nc(Nc2ccccc2)nn1Cc1c(Cl)cccc1Cl | 15.2% |
| COc1ccc(-c2cc(-c3cc(C(=O)c4ccccc4)n4ccc(C)cc34)nc(N)c2C#N)cc1 | 80.9% |
| CC(=O)Oc1ccccc1C(=O)Oc1ccc(C(=O)/C=C/c2ccncc2)cc1 | -14% (active) |
| CC1(C)CC[C@]23CC[C@]4(C)[C@H](CC[C@@H]5[C@@]6(C)CC[C@H](N)C(C)(C)[C@@H]6CC[C@]54C)[C@H]2[C@H]1OC3=O | -92.2% (active) |
| COc1ccc(/C=C/C(=O)c2ccc(S(=O)(=O)NCCNc3nc(Nc4ccc(F)cc4)nc(N(C)C)n3)cc2)cc1 | 59.3% |
| O=C(c1ccc(Cl)cc1)C1[C@H](c2ccccc2Br)[C@@H](c2ccccc2)NC12C(=O)Nc1ccc(Br)cc12 (some centres undefined) | -13.2% (active) |
| COc1cnc2c(c1)C(=O)c1c-2n(CCCNC(C)C)c(=O)c2cc(OC)c(OC)cc12 | 48.9% |
| CC(=O)Nc1ccc(-n2cnc3cc(-c4ccc(NS(C)(=O)=O)cc4)ccc32)cc1 | 21.5% |
| CC[C@@]1(O)C(=O)OCc2c1cc1n(c2=O)Cc2c-1nc1cc(F)c(C)c3c1c2[C@@H](N)CC3 | -45.4% (active) |
| COc1ccc2c(c1)N=C(C(=O)O)/C2=C/c1sc(Nc2ccc(O)cc2)nc1O | 74.7% |
| COc1ccc(NC(=O)CSc2nnc(-c3ccc4nc(-c5ccc(Cl)cc5)[nH]c4c3)o2)cc1 | 111% |
| CC(=O)Nc1ccc(-c2cn(-c3cccc(C(=O)Nc4cc(CN5CCOCC5)cc(C(F)(F)F)c4)c3)nn2)cn1 | -95.6% (active) |
| COc1ccc(-c2nc(Nc3ccccc3S(N)(=O)=O)c3ccccc3n2)cc1 | 12% |

| SMILES | growth |
| --- | --- |
| Cc1ccc(CSc2nc(-c3ccc(F)cc3)c(C#N)c(=O)[nH]2)cc1 | 115% |
| COc1cccc(COc2ccc(/C=C3\Oc4cc(O)ccc4C3=O)cc2)c1 | 25.2% |
| CC(=O)Nc1ccc(-n2cnc3cc(-c4ccc(O)cc4)ccc32)cc1F | 33.3% |
| CC1CC(c2ccc(N(C)C)cc2)=NN1c1nc(O)c(C2=c3cc(Br)ccc3=NC2=O)s1 (centres undefined) | 32.1% |
| CN1CCc2c(sc3ncnc(N/N=C/c4ccc5ccccc5c4)c23)C1 | 73.8% |
| O=C(Nc1ccc(Cl)c(C(F)(F)F)c1)c1cncc(C#Cc2cnc3ccc(N4CCOCC4)nn23)c1 | -13.3% (active) |
| O=C(N=Nc1c(O)[nH]c2ccc(Br)cc12)c1ccc2nc(-c3ccccc3)[nH]c2c1 | -78% (active) |
| COc1cc(/C=C/C(=O)c2ccc(F)cc2)ccc1Oc1nc(Nc2ccc(F)cc2)nc(N(C)C)n1 | 89% |
| O=C1Nc2ccc(Cl)cc2/C1=C/c1cccc(OCc2ccccn2)c1 | -73.2% (active) |
| Cc1cc(C(F)(F)F)ccc1C(=O)Nc1sc2c(c1C#N)CCC(=O)C2 | -10.6% (active) |
| COc1ccc(C(=O)NC(=S)N2CCN(c3ncnc4c3cnn4-c3ccccc3)CC2)cc1 | 87% |
| Cn1cc(/C=N/Nc2ccnc3cc(Cl)ccc23)c2ccccc21 | -87.8% (active) |
| COc1ccc(N(C)c2cc(C#N)nc3ccccc23)cc1N | 7.99% (active) |
| Cc1cc2nc3c4ccccc4n(CCO)c3nc2cc1C | 123% |
| CCCn1c(=O)c2[nH]c(-c3ccc(OCc4nc5ccc(F)cc5[nH]4)cc3)nc2n(CCC)c1=O | 83.2% |
| Cc1cc(=O)oc2cc(OCCCCOc3ccc(/C=C/C(=O)Nc4cccc(Cl)c4)cc3)ccc12 | 94.2% |
| CCOC(=O)c1sc(N/N=C(\C)c2ccc3c(c2)Nc2ccccc2S3)nc1C | 3.51% (active) |
| Cc1nn(-c2ccccc2)c2ncn(CC(=O)N/N=C/c3c[nH]c4ccccc34)c(=O)c12 | 114% |
